MCL1 BIM primary = MCL1-BIM-BH3 interaction inhibition (human); Q07820; GST-MCL1 / FITC-Bim-BH3 fluorescence polarization; inhibition, % at 10.9 µM; 0.68% of 320,000 active; AID 2057;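 active means inhibition above the mean inhibition of all tested compounds plus 3 SD, set per campaign, cut at about 40% in these data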;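 further: 0% = DMSO wells and 100% = unlabeled Bim-BH3 peptide control; higher means more loss of mP so more displacement of Bim peptide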
GLD-1 RNA inh = GLD-1-TGE RNA interaction inhibition (C. elegans); 0.44% of 320,000 active; purified GLD-1 + fluorescein TGE RNA, fluorescence polarization; AID 2280; inhibition, % at 5.96 µM; Q17339;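 active means percent inhibition above a per-plate cutoff, the plate mean of test compounds plus 3 SD, cut at about 30% in these data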;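 further: 0% = DMSO wells with GLD-1 and probe and 100% = wells lacking GLD-1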
Target sequence (Q17339 whole entry, looked up): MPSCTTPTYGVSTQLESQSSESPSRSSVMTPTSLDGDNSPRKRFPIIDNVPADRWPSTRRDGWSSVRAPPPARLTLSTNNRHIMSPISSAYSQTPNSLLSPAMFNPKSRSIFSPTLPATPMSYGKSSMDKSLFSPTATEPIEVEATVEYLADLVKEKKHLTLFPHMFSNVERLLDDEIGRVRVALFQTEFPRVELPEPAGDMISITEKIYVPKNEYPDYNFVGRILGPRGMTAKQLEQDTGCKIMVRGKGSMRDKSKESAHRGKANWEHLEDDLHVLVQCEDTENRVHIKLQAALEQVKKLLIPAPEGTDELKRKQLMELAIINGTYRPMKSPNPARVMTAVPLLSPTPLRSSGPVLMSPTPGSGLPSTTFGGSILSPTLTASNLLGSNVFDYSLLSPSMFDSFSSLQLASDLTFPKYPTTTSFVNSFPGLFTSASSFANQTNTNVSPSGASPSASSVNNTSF
BCLXL inh = inhibitors of human Bcl-xL | Q07817 | GST-Bcl-xL / FITC-Bim BH3 peptide fluorescence polarization | inhibition, % at 10.9 µM | 0.7% of 320,000 active;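 active means inhibition above the mean of all tested compounds plus 3 SD, cutoff set per campaign, cut at about 30% in these data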;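 further: 0% = DMSO wells and 100% = unlabeled Bim-BH3 peptide competitor; inhibitors lower millipolarization by displacing the labeled peptide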
MEX-5 binding = C. elegans MEX-5 TCR-2 RNA binding activity; Q9XUB2; activity score (negative = inhibition of binding), % at 10 µM; MEX-5/FITC-TCR2 RNA binding, fluorescence polarization; hits give low values; 0.38% of 300,000 active; AID 1832;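 active means inhibition past about -25% in most replicates, and total fluorescence under double the plate's negative control median, limit read from the data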;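 further: 0% = DMSO and -100% = 5 µM competing unlabeled TCR2 RNA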
CR mimetic SO = yeast age-related superoxide inhibition as caloric restriction mimetic | S. cerevisiae aged cells, superoxide DHE fluorescence; hits give low values | superoxide response (% of plate mean), % at 10 µM | 0.18% of 330,000 active;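 active means superoxide response under a set limit, about three screen SD below normal, cut at about 65% in these data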;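 further: yeast aged for seven days with compound at 30 °C before DHE staining; 100% = average MFI of all compound-treated wells on the plate with controls excluded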
LANA-H2B inh = blocks KSHV LANA binding to histone H2A/H2B; inhibition, % (concentration not given with the values); AID 2629; Q9QR71; cell-free LANA-H2A/H2B peptide, fluorescence polarization; 0.6% of 320,000 active; in the data active means inhibition mostly above about 10%, no sharp cut-off; inactive means mostly below about 6.7%
Starred values were filed as active, the others as inactive; i = inactive; / = not tested or not shown; + = active, no number. Only some compounds are listed: those with a hit (about 1.9% of all), similar ones and a draw of the others.

SMILES | MCL1 BIM primary | GLD-1 RNA inh | BCLXL inh | MEX-5 binding | CR mimetic SO | LANA-H2B inh
CCCNC(=O)c1c(N)n(-c2ccc3c(c2)OCO3)c2nc3ccccc3nc12 | 5 | 10 | 9 | -1 | 88 | 0
COc1ccc(CCNC(=O)COC(=O)c2cc(S(=O)(=O)N3CCCC3)ccc2O)cc1 | -1 | 1 | -1 | / | 105 | /
CC1/C(=N/O)C(CN(C)C)C2CC1C2(C)C (stereo unspecified) | -4 | -5 | -1 | -1 | 109 | 0
CC(C)Cc1nnc(NC(=O)CCC(=O)N2CC(C)CC(C)C2)s1 (stereo unspecified) | 7 | 2 | 1 | -27* | 76 | 5
Cc1c2ccccc2cc[n+]1CCCS(=O)(=O)[O-] | 5 | -1 | 8 | 0 | 79 | -2
OCCCc1nc2n(n1)C(c1ccccc1)C=C(c1ccc(F)cc1)N2 (stereo unspecified) | 7 | 6 | 10 | -1 | 109 | 3
CC(NC(=O)CSc1nnc(COc2ccccc2)o1)c1ccccc1 (stereo unspecified) | 7 | 0 | 5 | 2 | 102 | 20*
Cc1ccc(-c2cc(C(=O)Nc3cc(C)on3)no2)cc1 | 28 | 47* | 37* | 0 | 99 | 4
CCc1c(C)sc(NC(=O)OC)c1C(N)=O | 3 | 4 | -2 | -3 | 105 | -2
COc1ccc(/C=C/C(=O)OCC(=O)NCCc2ccccc2)c(OC)c1 | / | 1 | / | / | 92 | -3
Cc1cccc(C)c1Nc1ncnc(N)c1[N+](=O)[O-] | 1 | 9 | 3 | -11 | 99 | 5
CCOc1cc(S(=O)(=O)NC2CCCCCC2)ccc1F | 3 | 12 | -1 | 2 | 103 | 22*
COc1ccc(/C=C2\C(=O)ON=C2c2ccccc2)cc1 | 2 | 2 | -2 | -2 | 74 | 9
Cc1cccc(CC2CC(=O)N(c3ccc(C)cc3Br)C2=O)c1 (stereo unspecified) | 5 | -2 | 0 | -2 | 109 | 26*
COc1ccccc1NC(=O)COC(=O)/C=C/c1ccc2c(c1)OCO2 | -7 | 0 | -5 | 1 | 102 | 14*
Cn1c2ccccc2c2cc(C(=O)O)ccc21 | -1 | -1 | 0 | -2 | 138 | 0
Cc1cccc(C(=O)N[C@H](C(=O)Nc2ccc3c(c2)OCO3)C(C)C)c1 | / | 0 | / | / | 82 | 5
C=CCNC(=O)/C(C#N)=C/c1c(N2CCN(c3ccccc3)CC2)nc2c(C)cccn2c1=O | 10 | 2 | 13 | -3 | 100 | 0
COc1ccc(Nc2ncnc3nc[nH]c23)cc1OC | -1 | 1 | -1 | -33* | 98 | 1
O=C(Nc1ccc(Cl)c(S(=O)(=O)N2CCCC2)c1)c1cc(=O)[nH]c2ccccc12 | / | 4 | / | / | 87 | 6
CCOC(=O)Nc1ccc(N2CCOCC2)c(S(=O)(=O)Nc2ccc(Cl)cc2)c1 | / | 1 | / | / | 98 | -4
CC(NC(=O)c1cccc(S(=O)(=O)N2CCc3ccccc32)c1)c1ccco1 (stereo unspecified) | 3 | 3 | 0 | / | 102 | 135*
N=c1c(C(=O)NCCN2CCOCC2)cc2c(=O)n3ccccc3nc2n1CCc1ccccc1 | 4 | 14 | 14 | -28* | 90 | -5
Cc1ccc(NC(=O)CCS(=O)(=O)c2cc3c(cc2Cl)NC(=O)CO3)cc1 | 2 | 4 | 5 | -26* | 91 | 1
Cc1cccn2c(=O)c(C=C(C#N)C#N)c(N3CCN(c4cccc(Cl)c4)CC3)nc12 | 43* | 20 | 39* | -1 | 113 | 5
COc1cccc(CC(=O)OCC(=O)NC(=O)c2ccc(OC(F)F)cc2)c1 | 2 | 4 | -2 | -1 | 95 | 3
O=C(c1cccn2c(=O)c3cc4ccccc4cc3nc12)N1CCN(c2ccccc2)CC1 | 31 | 13 | 33* | -3 | 77 | 13*

High-throughput results as filed in PubChem.
